Consider seven compounds from PubChem BioAssay (NCI).

What all share (test): NCI-60 one-dose screen, 48 h (100 = growth as untreated, 0 = no growth, -100 = all killed)
The subject of one assay is NCI-H23 lung. The settings on record: 10 µM unless noted.
The subject of another assay is NCI-H226 lung. Particulars: 10 µM unless noted.
Another assay relates to NCI-H322M lung. The settings on record: 10 µM unless noted.
For the next assay, the system named is HOP-62 NSCLC. Particulars: 10 µM unless noted.
The test system of another assay is NCI-H460 lung. Particulars: 10 µM unless noted.
Another assay relates to HOP-92 NSCLC. Particulars: 10 µM unless noted.
The next assay relates to NCI-H522 lung. The settings on record: 10 µM unless noted.
The subject of a further assay is A549/ATCC NSCLC. Particulars: 10 µM unless noted.
The subject of another assay is 786-0 renal. Particulars: 10 µM unless noted.
A further assay has as its system COLO 205 colon. Particulars: 10 µM unless noted.
Another assay has as its system DU-145 prostate. The settings on record: 10 µM unless noted.
Another assay has as its system K-562 leukemia. The settings on record: 10 µM unless noted.
The test system of another assay is MALME-3M melanoma. The settings on record: 10 µM unless noted.
The test system of another assay is MDA-MB-231 breast. The settings on record: 10 µM unless noted.
The next assay has as its system RXF 393 renal. Particulars: 10 µM unless noted.
Another assay deals with SF-268 CNS. Particulars: 10 µM unless noted.
Another assay has as its system SF-295 CNS. The settings on record: 10 µM unless noted.
For the next assay, the system named is SF-539 CNS. Particulars: 10 µM unless noted.
For the next assay, the system named is UACC-257 melanoma. The settings on record: 10 µM.
A further assay has as its system M14 melanoma. Particulars: 10 µM unless noted.

Molecules are shown by their SMILES. This is part of a sample that, as a whole, favours compounds with a hit. Of some 83,000 tested, about 20% had one in any assay.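 Interpretation: 100, growth as untreated; towards 0, rising growth inhibition; 0, no net growth; 0 to -100, cell death. Compounds scoring below 10 were considered active.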 Values without a mark were called inactive. The source made the active and inactive calls.

As for `Oc1ccc(CSc2nnc(-c3ccc(Br)cc3)o2)c2cccnc12`, the growth in the assay with NCI-H23 lung was 38.3%; in the assay on NCI-H226 lung, 61.5%; with NCI-H322M lung, 35.7%; with HOP-62 NSCLC, 21.9%; with NCI-H460 lung, 10.8%; in the assay on HOP-92 NSCLC, 5.88% (active). Moreover, the growth in the assay with NCI-H522 lung was 29.4%; with A549/ATCC NSCLC it was 29.8%; with 786-0 renal, 39.9%; in the assay on COLO 205 colon, 100%; in the assay with DU-145 prostate it was 40.2%; in the assay on K-562 leukemia it was 15.2%. In addition, the growth with MALME-3M melanoma was 58.5%; with MDA-MB-231 breast, 51.4%; with RXF 393 renal, 60.9%; in the assay on SF-268 CNS, 31.3%; in the assay on SF-295 CNS, 11.3%; in the assay with SF-539 CNS, 28.4%. The growth in the assay on UACC-257 melanoma is 29.7%; in the assay on M14 melanoma it was 31.5%.
As for `O=C(NCCNc1cc(-c2cn(-c3ccccc3)nc2-c2cccc(O)c2)ccn1)Nc1ccc(Cl)c(C(F)(F)F)c1`, the growth with NCI-H23 lung is 41.3%; in the assay with NCI-H226 lung it was 81.5%; in the assay on NCI-H322M lung it was 68.4%; with HOP-62 NSCLC it was 85.3%; with NCI-H460 lung it was 58.5%; with HOP-92 NSCLC, 44%. Besides, the growth is 72.5% in the assay with NCI-H522 lung; 61.8% with A549/ATCC NSCLC; 64.6% with 786-0 renal; 92.9% with COLO 205 colon; 94.6% in the assay with DU-145 prostate; 35.5% in the assay on K-562 leukemia. Further, the growth in the assay with MALME-3M melanoma is 83%; with MDA-MB-231 breast, 36%; with RXF 393 renal, 15.3%; with SF-268 CNS it was 48.6%; in the assay on SF-295 CNS, 7.84% (active); in the assay with SF-539 CNS, 40.2%. For the same compound, the results for the growth with UACC-257 melanoma and with M14 melanoma were 89.6% and 48.3%, respectively.
Consider `Cc1ccc(/C=C/CC(=O)Nc2ccc(C(=O)Nc3ccc(F)cc3N)nc2)cn1`, for which the growth in the assay on NCI-H23 lung was 45.7%; in the assay with NCI-H226 lung, 50.3%; with NCI-H322M lung it was 52.7%; in the assay with HOP-62 NSCLC, 51.1%; in the assay with NCI-H460 lung, 45.6%; with HOP-92 NSCLC, -3.93% (active). The growth in the assay with NCI-H522 lung was 2.35% (active); in the assay on A549/ATCC NSCLC, 43.8%; in the assay with 786-0 renal, 51.4%; with COLO 205 colon it was 25%; in the assay on DU-145 prostate it was 34.9%; in the assay on K-562 leukemia it was 20.4%. Besides, the growth in the assay on MALME-3M melanoma was 23.9%; with MDA-MB-231 breast, 54.7%; in the assay on RXF 393 renal, 37.2%; with SF-268 CNS it was 45.2%; in the assay on SF-295 CNS, 49.1%; with SF-539 CNS, 40.8%. Besides, the growth in the assay on UACC-257 melanoma was 32.9%; in the assay on M14 melanoma it was 35.5%.
For the compound `Cc1ccc(Cc2cnc(NC(=O)/C(C#N)=C/c3ccc(-c4ccc(Cl)cc4)o3)s2)cc1`, the growth in the assay on NCI-H23 lung is 91.3%; with NCI-H226 lung, 117%; in the assay with NCI-H322M lung, 84.9%; in the assay on HOP-62 NSCLC, 101%; in the assay with NCI-H460 lung, 83.8%; in the assay on HOP-92 NSCLC, 66.9%. Besides, the growth in the assay with NCI-H522 lung was 96.9%; with A549/ATCC NSCLC, 103%; in the assay with 786-0 renal, 99.9%; with COLO 205 colon, 93.8%; with DU-145 prostate it was 84%; in the assay on K-562 leukemia, 88.7%. Besides, the growth is 98.8% with MALME-3M melanoma; 97.4% with MDA-MB-231 breast; 61% in the assay on RXF 393 renal; 95.3% in the assay on SF-268 CNS; 102% with SF-295 CNS; 98.4% in the assay with SF-539 CNS. Further, the growth is 100% in the assay with UACC-257 melanoma and 95.9% in the assay on M14 melanoma.
Regarding `COc1ccc2c(c1)oc1c3[nH]c4ccccc4c3c3c(c21)C(=O)N(O)C3=O`, the growth in the assay on NCI-H23 lung was 31.6%; in the assay on NCI-H226 lung it was 79.9%; with NCI-H322M lung, 65.5%; in the assay with HOP-62 NSCLC it was 13.2%; in the assay on NCI-H460 lung, 5.34% (active); in the assay on HOP-92 NSCLC, 98.7%. The growth is 43% with NCI-H522 lung; 74.3% in the assay on A549/ATCC NSCLC; 31.1% with 786-0 renal; 69.5% in the assay on COLO 205 colon; 38.2% in the assay with DU-145 prostate; 31.2% in the assay on K-562 leukemia. The growth in the assay on MALME-3M melanoma was 64.4%; in the assay on MDA-MB-231 breast, 82.9%; in the assay with RXF 393 renal, 31.9%; in the assay with SF-268 CNS, 33.5%; in the assay on SF-295 CNS it was 29.7%; in the assay with SF-539 CNS, 28.9%. The results for the growth in the assay with UACC-257 melanoma and with M14 melanoma were 78.8% and 29.9%, respectively.
On to `COc1ccc(-c2nc3cc(Cl)c(Cl)cc3n2CC(=O)N=Nc2c(O)[nH]c3ccccc23)cc1`, for which the growth was 31.4% in the assay with NCI-H23 lung; -8.79% (active) with NCI-H226 lung; 70.3% in the assay with NCI-H322M lung; 45.3% in the assay with HOP-62 NSCLC; 30.3% in the assay with NCI-H460 lung; 24.1% in the assay on HOP-92 NSCLC. Moreover, the growth is 87.9% in the assay with NCI-H522 lung; 27.8% in the assay with A549/ATCC NSCLC; 100% in the assay on 786-0 renal; 55% with COLO 205 colon; -11.4% (active) with DU-145 prostate; 28.7% in the assay with K-562 leukemia. Also, the growth was 35.9% in the assay on MALME-3M melanoma; 54.2% in the assay on MDA-MB-231 breast; -21.8% (active) with RXF 393 renal; 64.4% in the assay on SF-268 CNS; 79.4% in the assay with SF-295 CNS; 13.7% in the assay on SF-539 CNS. Moreover, the results for the growth in the assay on UACC-257 melanoma and in the assay with M14 melanoma were 95.7% and 50.5%, respectively.
For the compound `CC(C)Sc1nc(NC2CC2)c(C#N)c(-c2ccccc2)n1`, the growth in the assay on NCI-H23 lung was 67.5%; in the assay on NCI-H226 lung, 69.8%; in the assay with NCI-H322M lung, 67.6%; in the assay on HOP-62 NSCLC, 71.5%; in the assay with NCI-H460 lung, 54.5%; with HOP-92 NSCLC it was 76.1%. The growth is 89.2% in the assay on NCI-H522 lung; 62.9% in the assay with A549/ATCC NSCLC; 35% in the assay with 786-0 renal; 79.6% in the assay with COLO 205 colon; 99.1% in the assay with DU-145 prostate; 87.6% in the assay with K-562 leukemia. Besides, the growth in the assay on MALME-3M melanoma was 57.1%; in the assay with MDA-MB-231 breast it was 82%; in the assay on RXF 393 renal, 77.5%; with SF-268 CNS, 95.8%; in the assay on SF-295 CNS, 72%; in the assay with SF-539 CNS it was 82.2%. Further, the growth in the assay on UACC-257 melanoma is 102%; in the assay on M14 melanoma, 95.1%.
